“And” between values parts separate entries of the source, which are not always exact repeats. Equal values may be shown once. Results filed as inconclusive are left out. The source holds several records for some structures; these can differ, active in one and inactive in another. The source made the active and inactive calls. How the source made its calls, unless noted: active means hit-call score of the fitted dose curve at least 0.9, where 1 is the maximum; inactive means score below 0.9.
Read-out: Thrombomodulin, THBD (gene 7056)
Assay: BSK_LPS_Thrombomodulin: BioMAP Diversity Plus: LPS Assay for Thrombomodulin Biomarker Activity (AID 2284296)
Conditions: primary human HUVEC with PBMC
Procedure, shortened: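 Human umbilical vein endothelial cells co-cultured with PBMC and stimulated with LPS; cell-surface thrombomodulin measured by ELISA 24 hours after compound. Gain or loss versus DMSO; cytotoxicity checked by SRB staining in parallel cultures.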

| SMILES | outcome | AC50 |
| --- | --- | --- |
| CC(C)CCCC(C)(C)O | inactive |  |
| CC(=O)c1ccc(C)cc1 | inactive |  |
| C=C(F)C(=O)OC(C(F)(F)F)C(F)(F)F | inactive |  |
| CC(C)(CO)CO | inactive |  |
| OCC(F)(OC(F)(F)C(F)(OC(F)(F)C(F)(F)C(F)(F)F)C(F)(F)F)C(F)(F)F (configuration not stated) | inactive |  |
| CCCCN(CCO)CCO | inactive |  |
| O=S(=O)(O)C(F)(F)C(F)(F)OC(F)(F)C(F)(F)F | inactive |  |
| C=C(C)C(=O)OCCC(F)(F)C(F)(F)C(F)(F)C(F)(F)C(F)(F)C(F)(F)C(F)(F)C(F)(F)F | inactive |  |
| O=C(O)C(F)(F)OC(F)(F)C(F)(F)OC(F)(F)C(F)(F)C(F)(F)C(F)(F)F | inactive |  |
| CCn1cc(C(=O)O)c(=O)c2ccc(C)nc21 | inactive |  |
| CCCO[Si](OCCC)(OCCC)OCCC | inactive |  |
| O=C(O)C(F)(F)C(F)(F)C(F)(F)C(F)(F)C(F)(F)C(F)(F)C(F)(F)C(F)F | inactive |  |
| c1ccc(OCCOc2ccccc2)cc1 | inactive | 12.3 µM (active) |

System: not listed separately
Assay: IUF_NPC2c_oligodendrocyte_migration_120hr: Leibniz Research Institute for Environmental Medicine (IUF) 120-hour Neural Progenitor Cell Migration Assay for Oligodendrocyte Migration (NPC2c) (AID 2284297);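 further: O4-positive oligodendrocyte migration distance divided by radial glia migration distance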
Conditions: not given
Procedure, shortened: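 hNPC spheres (GW 16-19 cortex), PDL/laminin, DMEM/F12 3:1 + 1% N2, 37C. Dosing day 0–5, half feed day 3, DMSO ≤0.1%. Fixed 120 h; O4 ICC + Hoechst, HCI. Readout: mean oligodendrocyte distance from sphere edge / radial glia distance.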

| SMILES | outcome |
| --- | --- |
| c1ccc2scnc2c1 | inactive |
| CC(C)Cc1ccc(C(C)C(=O)O)cc1 (configuration not stated) | inactive |
| CCCCC(CC)COC(=O)COc1ccc(Cl)cc1C (configuration not stated) | inactive |
| N[C@@H](CCC(=O)O)C(=O)O | inactive |

System: not listed separately
Assay: IUF_NPC2a_radial_glia_migration_120hr: Leibniz Research Institute for Environmental Medicine (IUF) 120-hour Neural Progenitor Cell Migration Assay for Radial Glia Migration (NPC2a) (AID 2284298)
Conditions: not given
Procedure, shortened: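 Hoechst-stained nuclei imaged at 120 h; algorithm maps sphere core by densest nuclei, sets migration edge at density threshold, gives radial glia migration distance (um) per well vs DMSO. hNPC spheres (0.3 mm), PDL/laminin, DMEM/F12 3:1 + 1% N2.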

| SMILES | outcome |
| --- | --- |
| c1ccc2scnc2c1 | inactive |
| CC(C)Cc1ccc(C(C)C(=O)O)cc1 (configuration not stated) | inactive |
| CCCCC(CC)COC(=O)COc1ccc(Cl)cc1C (configuration not stated) | inactive |
| N[C@@H](CCC(=O)O)C(=O)O | inactive |

System: not listed separately
Assay: IUF_NPC2a_radial_glia_migration_72hr: Leibniz Research Institute for Environmental Medicine (IUF) 72-hour Neural Progenitor Cell Migration Assay for Radial Glia Migration (NPC2a) (AID 2284299)
Conditions: not given
Procedure, shortened: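 Human fetal cortex (GW 16-19) neural progenitor spheres, 0.3 mm, plated on poly-D-lysine/laminin in N2 differentiation medium with compound from day 0. Radial glia migration distance (um, sphere core edge to migration edge) measured manually in four directions on 72 h brightfield images; well mean used.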

| SMILES | outcome |
| --- | --- |
| c1ccc2scnc2c1 | inactive |
| CC(C)Cc1ccc(C(C)C(=O)O)cc1 (configuration not stated) | inactive |
| CCCCC(CC)COC(=O)COc1ccc(Cl)cc1C (configuration not stated) | inactive |
| N[C@@H](CCC(=O)O)C(=O)O | inactive |

System: not listed separately
Assay: IUF_NPC2b_neuronal_migration_120hr: Leibniz Research Institute for Environmental Medicine (IUF) 120-hour Neural Progenitor Cell Migration Assay for Neuron Migration (NPC2b) (AID 2284300)
Conditions: not given
Procedure, shortened: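 hNPC spheres, PDL/laminin, DMEM:F12 3:1 + 1% N2, 37C/5% CO2; 7 concentrations + solvent control (DMSO ≤0.1%), 5 d exposure, half-feed day 3. Fix 120 h, TUBB3 ICC, HCI: mean neuron migration distance ÷ glia distance.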

| SMILES | outcome |
| --- | --- |
| c1ccc2scnc2c1 | inactive |
| CC(C)Cc1ccc(C(C)C(=O)O)cc1 (configuration not stated) | inactive |
| CCCCC(CC)COC(=O)COc1ccc(Cl)cc1C (configuration not stated) | inactive |
| N[C@@H](CCC(=O)O)C(=O)O | inactive |

System: not listed separately
Assay: IUF_NPC3_neuronal_differentiation_120hr: Leibniz Research Institute for Environmental Medicine (IUF) 120-hour Neuronal Differentiation Assay (NPC3) (AID 2284301)
Conditions: not given
Procedure, shortened: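 Single 0.3 mm neurospheres from human fetal cortex were plated in differentiation medium containing test compound. Medium was half-replaced on day 3. After 120 h cells were fixed, immunostained and imaged, and neuronal fraction was scored against DMSO control.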

| SMILES | outcome |
| --- | --- |
| c1ccc2scnc2c1 | inactive |
| CC(C)Cc1ccc(C(C)C(=O)O)cc1 (configuration not stated) | inactive |
| CCCCC(CC)COC(=O)COc1ccc(Cl)cc1C (configuration not stated) | inactive |
| N[C@@H](CCC(=O)O)C(=O)O | inactive |

System: not listed separately
Assay: IUF_NPC4_neurite_length_120hr: Leibniz Research Institute for Environmental Medicine (IUF) 120-hour Neuronal Morphology Assay for Neurite Length (NPC4) (AID 2284302)
Conditions: not given
Procedure, shortened: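 Read-out is mean neurite length in µm of TUBB3-positive neurons, skeletonized from high-content fluorescence images after 120 h. Single 0.3 mm primary human neural progenitor spheres differentiated on poly-D-lysine/laminin under continuous compound exposure; DMSO was baseline.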

| SMILES | outcome |
| --- | --- |
| c1ccc2scnc2c1 | inactive |
| CC(C)Cc1ccc(C(C)C(=O)O)cc1 (configuration not stated) | inactive |
| CCCCC(CC)COC(=O)COc1ccc(Cl)cc1C (configuration not stated) | inactive |
| N[C@@H](CCC(=O)O)C(=O)O | inactive |

Read-out: CD69, CD69 (gene 969)
Assay: BSK_LPS_CD69: BioMAP Diversity Plus: LPS Assay for CD69 Biomarker Activity (AID 2284303)
Conditions: primary human HUVEC with PBMC
Procedure, shortened: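 Human umbilical vein endothelial cells co-cultured with PBMC under LPS stimulation, chemical exposure 24 h; cell-surface CD69 measured by ELISA and fitted in the positive direction versus DMSO.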

| SMILES | outcome | AC50 |
| --- | --- | --- |
| CC(C)CCCC(C)(C)O | inactive |  |
| CC(=O)c1ccc(C)cc1 | inactive |  |
| C=C(F)C(=O)OC(C(F)(F)F)C(F)(F)F | inactive |  |
| CC(C)(CO)CO | inactive |  |
| OCC(F)(OC(F)(F)C(F)(OC(F)(F)C(F)(F)C(F)(F)F)C(F)(F)F)C(F)(F)F (configuration not stated) | inactive | 4.81 µM (active) |
| CCCCN(CCO)CCO | inactive |  |
| O=S(=O)(O)C(F)(F)C(F)(F)OC(F)(F)C(F)(F)F | inactive |  |
| C=C(C)C(=O)OCCC(F)(F)C(F)(F)C(F)(F)C(F)(F)C(F)(F)C(F)(F)C(F)(F)C(F)(F)F | inactive |  |
| O=C(O)C(F)(F)OC(F)(F)C(F)(F)OC(F)(F)C(F)(F)C(F)(F)C(F)(F)F |  | 36 µM (active) and 32.4 µM (active) |
| CCn1cc(C(=O)O)c(=O)c2ccc(C)nc21 | inactive |  |
| CCCO[Si](OCCC)(OCCC)OCCC | inactive |  |
| O=C(O)C(F)(F)C(F)(F)C(F)(F)C(F)(F)C(F)(F)C(F)(F)C(F)(F)C(F)F | inactive |  |
| c1ccc(OCCOc2ccccc2)cc1 | inactive |  |

System: not listed separately
Assay: IUF_NPC4_neurite_area_120hr: Leibniz Research Institute for Environmental Medicine (IUF) 120-hour Neuronal Morphology Assay for Neurite Area (NPC4) (AID 2284305; active means hit-call score of the fitted dose curve at least 0.9, where 1 is the maximum)
Conditions: not given
Procedure, shortened: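 Neurite area is read out as the mean pixel area, excluding nuclei, of skeletonized TUBB3-positive neurons imaged after 120 h. Primary human neural progenitor spheres differentiated on poly-D-lysine/laminin with compound present from day 0. Activity was referenced to DMSO controls.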

| SMILES | outcome |
| --- | --- |
| c1ccc2scnc2c1 | inactive |
| CC(C)Cc1ccc(C(C)C(=O)O)cc1 (configuration not stated) | inactive |
| CCCCC(CC)COC(=O)COc1ccc(Cl)cc1C (configuration not stated) | inactive |
| N[C@@H](CCC(=O)O)C(=O)O | inactive |

System: not listed separately
Assay: IUF_NPC2-5_cytotoxicity_72hr: Cytotoxicity Assessment at 72 hours in the Leibniz Research Institute for Environmental Medicine (IUF) Neural Progenitor Cell Migration and Differentiation Assay for Cytotoxicity (NPC2-5) (AID 2284306; active means hit-call score of the fitted dose curve at least 0.9, where 1 is the maximum;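 further: LDH release into supernatant measured by resorufin fluorescence marking membrane damage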)
Conditions: not given
Procedure, shortened: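 Membrane integrity loss was scored from fluorescence (RFU) of resorufin generated by LDH in culture supernatant, 72 h after dosing. Differentiating human progenitor spheres received seven serial compound concentrations alongside a solvent control.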

| SMILES | outcome |
| --- | --- |
| c1ccc2scnc2c1 | inactive |
| CC(C)Cc1ccc(C(C)C(=O)O)cc1 (configuration not stated) | inactive |
| CCCCC(CC)COC(=O)COc1ccc(Cl)cc1C (configuration not stated) | inactive |

System: not listed separately
Assay: IUF_NPC2-5_cytotoxicity_120hr: Cytotoxicity Assessment at 120 hours in the Leibniz Research Institute for Environmental Medicine (IUF) Neural Progenitor Cell Migration and Differentiation Assay (NPC2-5) (AID 2284307; active means hit-call score of the fitted dose curve at least 0.9, where 1 is the maximum)
Conditions: not given
Procedure, shortened: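 hNPC spheres on PDL/laminin, N2 medium, 37C; 7 concs + solvent control, DMSO ≤0.1%; 5-day exposure, half medium changed day 3. LDH in supernatant at 120 h, resazurin→resorufin fluorescence, gain-of-signal.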

| SMILES | outcome |
| --- | --- |
| c1ccc2scnc2c1 | inactive |
| CC(C)Cc1ccc(C(C)C(=O)O)cc1 (configuration not stated) | inactive |
| CCCCC(CC)COC(=O)COc1ccc(Cl)cc1C (configuration not stated) | inactive |
| N[C@@H](CCC(=O)O)C(=O)O | inactive |

System: not listed separately
Assay: IUF_NPC2-5_cell_number_120hr: Cell Number Assessment at 120 hours in the Leibniz Research Institute for Environmental Medicine (IUF) Neural Progenitor Cell Migration and Differentiation Assay (NPC2-5) (AID 2284308);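 further: count of Hoechst-stained nuclei in migration zone around plated human neural progenitor spheres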
Conditions: not given
Procedure, shortened: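 Hoechst-stained nuclei within the migration area were counted by automated high content imaging after 120 h. Single hNPC spheres differentiated on poly-D-lysine/laminin in DMEM/F12 (3:1) with 1% N2, compound present throughout, DMSO ≤0.1%.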

| SMILES | outcome |
| --- | --- |
| c1ccc2scnc2c1 | inactive |
| CC(C)Cc1ccc(C(C)C(=O)O)cc1 (configuration not stated) | inactive |
| CCCCC(CC)COC(=O)COc1ccc(Cl)cc1C (configuration not stated) | inactive |
| N[C@@H](CCC(=O)O)C(=O)O | inactive |

From PubChem BioAssay (EPA / NIEHS)
